Records with an inconclusive call do not appear. Values without a mark were called inactive. Activity calls are given as the source filed them. Calls follow the shape of the dose curve; as a rule, active = well fitted curve in the direction sought with a large enough effect; inconclusive = small, poorly fitted or top-dose-only effect, or another doubt; inactive = no such curve, though single readings can be large or run the other way.
Experiment: Cell viability assay for measurement of the protective activity of small molecules against cell death caused by Zika virus infection in human astrocytes
Conditions: human astrocytes ZIKV-induced death, ATP luminescence, 72 h; series mostly up to 46.1 µM; protection from virus-induced death: at the top concentration
Source text: National Center for Advancing Translational Sciences [NCATS] Johns Hopkins University School of Medicine Florida State University Assay Overview: Zika virus infection causes cell death in certain cell types including human neural progenitor cells (hNPCs), astrocytes, and astrocytoma cell line (SNB-19). This cell viability assay measures the ATP content (level) in human astrocytes using a luminescence readout that is proportional to viable cell numbers. Decrease in the luminescence signal after Zika virus infection indicates the cell death caused by Zika virus. Small molecule inhibitors […] the decreased luminescence signal after Zika virus infection, indicating the protective effect of that small molecule on the cell death caused by Zika virus infection. This observed protective effect of small molecules against Zika virus induced cell death may result from inhibition of virus replication or cellular response to the virus infection.
Assay Protocol Summary: The medium for astrocytes contains AM basal medium (ScienCell, Cat.# 1801), AGS (ScienCell, Cat.# 1801), 10% FBS, and 1% Pen/Strep. The ATP content assay kit (PerkinElmer, Cat.# 6016731) was used to determine cell viability. The reagent was reconstituted and prepared as described by the manufacturer. Cells were seeded in 384- or 1536-well assay plates and cultured at 37 C with 5% CO2 for 16 to 20 hours. The typical cell seeding density in the 1536-well plate assay is 350 cells/well in 3 ul medium for astrocytes in the tissue cultured treated/PDL coated plates. Compounds were added to cells and incubated for one hour before addition of ZIKV solution to cells (2 FFU/cell). After incubation at 37 C with 5% CO2 for 72 hours, the reagent mixture of the ATP content assay kit was added to each well, followed by incubation at room temperature for 10 minutes. The luminescence intensity of the assay plates was measured using a ViewLux plate reader (PerkinElmer). […] The percentage inhibitions of the decreased cell viability by small molecule inhibitors were then calculated.

Row | SMILES | protection from virus-induced death | Potency
1 | CCOC1OC(=O)C[C@H]1NC(=O)[C@@H]1CCCN1C(=O)[C@@H](NC(=O)c1ccc(N)c(Cl)c1)C(C)(C)C (stereo not given in full) | 1.13% | –
2 | O=C(O)c1cccc(-c2noc(-c3ccccc3F)n2)c1 | -5.89% | –
3 | CN(C)c1cc(NC(=O)CNC(C)(C)C)c(O)c2c1C[C@@H]1C[C@H]3[C@H](N(C)C)C(=O)C(C(N)=O)=C(O)[C@@]3(O)C(=O)C1=C2O | -2.39% | –
4 | CS(=O)(=O)c1ccc(-c2cn3ccccc3n2)cc1 | -6.51% | –
5 | Oc1ccc(/C=C/c2cc(O)cc(O)c2)cc1 | -6.36% | –
6 | CCN(CC)c1ccc(C(=C2C=CC(=[N+](CC)CC)C=C2)c2cc(S(=O)(=O)O)ccc2S(=O)(=O)[O-])cc1 | -6.8% | –
7 | C/C(=N\O)c1ccc(OCC(=O)N2CCCCC2)cc1 | -5.29% | –
8 | CCC(C(=O)O)c1ccc(N2Cc3ccccc3C2=O)cc1 (stereo not given) | -4.84% | –
9 | NC1CCC(Nc2nc(Nc3ccc(C(=O)N4CCCCC4)cc3)c3ncn(-c4cccc(F)c4)c3n2)CC1 (stereo not given) | -10.1% | –
10 | Cc1cccc(C#Cc2ccccc2)n1 | -0.738% | –
11 | O=C(Nc1ccc(C(=O)O)c(O)c1)c1ccccc1 | 1.26% | –
12 | COc1cccc(-c2cc(=O)c3ccccc3o2)c1N | -7.91% | –
13 | CC(C)N[C@@H]1CCn2c(=O)[nH]c3cccc(c32)[C@@H]1O | -5.21% | –
14 | CN(C)c1ccc(N=NS(=O)(=O)O)cc1 | -4.46% [at 88.3 µM] | –
15 | CC(C)c1ccc2oc3nc(N)c(C(=O)O)cc3c(=O)c2c1 | -9.76% | –
16 | N#C/C(=C\c1ccc(O)c(O)c1)C(=O)Nc1ccccc1 | 8.43% | –
17 | COP(=S)(OC)SCN1C(=O)c2ccccc2C1=O | -5.96% | –
18 | c1ccc(CCNc2nc(-c3ccccc3)cs2)cc1 | -4.1% | –
19 | O=C(/C=C/c1ccc(O)cc1)c1ccc(O)cc1O | 16.2% | –
20 | O=C1NC(=O)C(=Cc2ccc(-c3ccc(F)cc3)o2)S1 | 1.74% | –

Row | SMILES | protection from virus-induced death | Potency
21 | CN(C)CCCSc1ccccc1NC(=O)/C=C/c1ccccc1 | -2.15% | –
22 | O=C(Nc1cc2cc[nH]c2cn1)c1ccccc1 | -10.3% | –
23 | CC(=C(CCOC(=O)C(C)C)SSC(CCOC(=O)C(C)C)=C(C)N(C=O)Cc1cnc(C)nc1N)N(C=O)Cc1cnc(C)nc1N | -5.9% | –
24 | O=C(/C=C/c1ccccc1)NCCO | -2% | –
25 | O=C1C(Cl)=C(NCCN2CCOCC2)C(=O)c2ncccc21 | -8.42% | –
26 | O=C(Nc1ccc(OC(F)(F)F)cc1)c1sccc1NCc1ccnc2ccccc12 | 20.3% | –
27 | O=c1cc(-c2ccccc2)oc2cc(O)c(O)c(O)c12 | -3.19% | –
28 | Clc1ccccc1-c1nc(-c2ccncc2)no1 | -2.26% | –
29 | CO[C@H]1C(=O)[C@]2(C)[C@@H](OC)C[C@H]3OC[C@@]3(OC(C)=O)[C@H]2[C@H](OC(=O)c2ccccc2)[C@]2(O)C[C@H](OC(=O)[C@H](O)[C@@H](NC(=O)OC(C)(C)C)c3ccccc3)C(C)=C1C2(C)C | 6.47% | –
30 | O=c1c(-c2ccc(O)cc2)coc2cc(OC3O[C@H](CO)[C@H](O)[C@H](O)[C@H]3O)cc(O)c12 (stereo not given in full) | 4.77% | –
31 | CC(C)(C)OC(=O)CN(Cc1ccc(Cl)cc1)Cc1ccc([N+](=O)[O-])s1 | 4.94% [at 88.3 µM] | –
32 | Nc1c(S(=O)(=O)O)cc(Nc2ccc(Nc3nc(Cl)nc(Nc4ccc(S(=O)(=O)O)cc4)n3)c(S(=O)(=O)O)c2)c2c1C(=O)c1ccccc1C2=O | 4.07% | –
33 | O=C(Oc1ccccc1)c1cccc(C(=O)Oc2ccccc2)c1 | 3.3% [at 96.3 µM] | –
34 | O=C1c2ccccc2-[n+]2ccc3c([nH]c4ccccc43)c21 | -10.2% | –
35 | Cc1oncc1C(=O)Nc1ccc(C(F)(F)F)cc1 | -3.72% | –
36 | CC(C)OC(=O)CCCC=CC[C@@H]1[C@H](C=C[C@@H](O)COc2cccc(C(F)(F)F)c2)[C@H](O)C[C@@H]1O | 16% | –
37 | CC(O)=C(C#N)C(=O)Nc1ccc(C(F)(F)F)cc1 | -8.15% | –
38 | CC[n+]1c(-c2ccccc2)c2cc(N)ccc2c2ccc(N)cc21 | – | 1.95 µM (active)
39 | Cc1ccc(C(=O)c2ccc(CC(=O)O)n2C)cc1 | -3.13% | –
40 | O=C(C=CC=Cc1ccc2c(c1)OCO2)N1CCCCC1 | -6.68% | –

From PubChem BioAssay AID1224856 (National Center for Advancing Translational Sciences (NCATS), 2016)
